Assay [1] concerns Plasmodium falciparum Sir2 (PF13_0152, Sir2A). The experiment in a line: pfSir2 binders on small-molecule microarrays, primary screen, biochemical, small-molecule microarray, 635 nm fluorescence (AID 1098).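 Note: score merges spot fluorescence intensity with its signal-to-noise ratio.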 The note with it: small-molecule microarray binding, fluorescence 635 nm; higher = more signal.
Assay [2] is described as follows: small-molecule microarray binders of probe aDKK1, primary screen, biochemical, biotinylated probe, 635/667 nm fluorescence (AID 1099).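 Note: score merges 667nm spot fluorescence with signal to noise across triplicate slides; reference of the scale not given here.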 The note with it: higher = more signal.
The nature of assay [3]: small-molecule microarray binders of probe aCHRDL2, primary screen, biochemical, biotinylated probe, 635/667 nm fluorescence (AID 1100). The note with it: higher = more signal.
A short description of assay [4]: splicing luciferase reporter signal modulators, primary screen, spliceosome inhibition project, cell-based, HEK293, splice +/- reporter (AID 1101).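 Note: HEK293 cells carrying a splicing-competent luciferase reporter gene; test concentration not given here.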 Conditions: luminescence, 24 h, higher = more signal, called active from +8 up or from −8 down. (In a reporter assay the amount or activity of a reporter protein is the signal.)
The target of assay [5] is Fibroblast growth factor 10 (Homo sapiens) (UniProt O15520). The experiment in a line: FGF10 binders on small-molecule microarrays, primary screen, biochemical, small-molecule microarray, 635 nm fluorescence (AID 1102). Conditions: FGF10 binding, fluorescence 635 nm, higher = more signal.
Chain of Fibroblast growth factor 10 (Homo sapiens) (O15520 whole entry, looked up): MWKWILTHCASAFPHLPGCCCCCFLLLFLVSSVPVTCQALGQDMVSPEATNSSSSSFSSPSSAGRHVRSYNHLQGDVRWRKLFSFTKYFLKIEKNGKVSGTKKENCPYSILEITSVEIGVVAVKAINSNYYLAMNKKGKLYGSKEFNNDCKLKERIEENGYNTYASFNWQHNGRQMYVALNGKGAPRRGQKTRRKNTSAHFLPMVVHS
For assay [6], the system named is glycogen synthase kinase-3 (GSK3A per assay name; protocol says GSK3B). The experiment in a line: GSK3 binders on small-molecule microarrays, primary screen, biochemical, small-molecule microarray, 635 nm fluorescence, GSK3A (AID 1103). Note: the record names both GSK3A and GSK3B. Conditions: small-molecule microarray binding, fluorescence 635 nm; higher = more signal.
The target in assay [7] is Epidermal growth factor receptor (Homo sapiens) (UniProt P00533). The experiment in a line: EGFR binders on small-molecule microarrays, primary screen, biochemical, small-molecule microarray, 635 nm fluorescence (AID 1104).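 Note: score merges 667 nm emission intensity with spot signal to noise over triplicate slides.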 The note with it: EGFR binding, higher = more signal.
Chain of Epidermal growth factor receptor (Homo sapiens) (P00533 whole entry, looked up): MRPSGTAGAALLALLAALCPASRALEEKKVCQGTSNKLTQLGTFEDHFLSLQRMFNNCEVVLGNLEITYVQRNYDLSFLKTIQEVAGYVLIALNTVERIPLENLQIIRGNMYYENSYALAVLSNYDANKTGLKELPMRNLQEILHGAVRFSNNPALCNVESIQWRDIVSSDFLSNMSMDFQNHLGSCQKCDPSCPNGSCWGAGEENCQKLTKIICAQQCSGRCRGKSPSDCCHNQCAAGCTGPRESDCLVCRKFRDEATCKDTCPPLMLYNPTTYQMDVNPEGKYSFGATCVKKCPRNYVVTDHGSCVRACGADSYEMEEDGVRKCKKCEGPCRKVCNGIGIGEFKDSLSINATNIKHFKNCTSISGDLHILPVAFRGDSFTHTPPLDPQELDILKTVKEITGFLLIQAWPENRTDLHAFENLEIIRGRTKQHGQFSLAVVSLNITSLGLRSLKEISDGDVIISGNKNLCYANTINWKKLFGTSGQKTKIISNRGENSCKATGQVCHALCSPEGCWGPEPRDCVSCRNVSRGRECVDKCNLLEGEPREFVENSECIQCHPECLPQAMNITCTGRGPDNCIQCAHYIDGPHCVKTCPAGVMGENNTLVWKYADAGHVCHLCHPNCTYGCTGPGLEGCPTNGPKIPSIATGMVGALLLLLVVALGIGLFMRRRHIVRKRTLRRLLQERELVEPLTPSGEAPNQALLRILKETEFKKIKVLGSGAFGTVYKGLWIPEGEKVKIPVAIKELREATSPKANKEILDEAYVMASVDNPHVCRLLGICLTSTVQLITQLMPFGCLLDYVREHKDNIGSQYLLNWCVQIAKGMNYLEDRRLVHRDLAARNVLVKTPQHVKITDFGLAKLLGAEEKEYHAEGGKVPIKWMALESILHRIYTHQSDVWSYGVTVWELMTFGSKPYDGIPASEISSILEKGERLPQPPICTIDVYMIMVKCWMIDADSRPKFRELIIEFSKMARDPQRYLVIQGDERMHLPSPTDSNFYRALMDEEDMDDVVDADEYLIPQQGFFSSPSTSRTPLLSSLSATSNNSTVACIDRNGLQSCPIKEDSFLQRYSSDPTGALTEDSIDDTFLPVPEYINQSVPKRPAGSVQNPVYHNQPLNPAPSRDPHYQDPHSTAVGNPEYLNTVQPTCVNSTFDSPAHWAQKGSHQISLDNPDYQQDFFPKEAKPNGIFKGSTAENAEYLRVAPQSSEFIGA
Assay [8] addresses Follistatin-related protein 3 (Homo sapiens) (UniProt O95633). The experiment in a line: FSTL3 binders on small-molecule microarrays, primary screen, biochemical, small-molecule microarray, 635 nm fluorescence (AID 1105).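 Note: score merges emission near 667 nm and signal to noise per printed spot across three slides.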 Conditions: FSTL3 binding, higher = more signal.
Assay [9] addresses Dickkopf-related protein 1 (Homo sapiens) (UniProt O94907). The experiment in a line: DKK1 binders on small-molecule microarrays, primary screen, biochemical, small-molecule microarray, 635 nm fluorescence scan (AID 1106).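 Note: score merges emission near 667 nm with signal to noise over three replicate slides.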 The note with it: DKK1 binding, higher = more signal.
Assay [10] relates to Inhibin beta A chain (activin A). The experiment in a line: INHBA (activin A) binders on microarrays, primary screen, biochemical, small-molecule microarray, 635 nm fluorescence scan (AID 1107).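 Note: mouse activin A protein probed at 4.33 µg/mL on printed slides; score merges bound-protein fluorescence near 667 nm with spot signal-to-noise.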 The note with it: small-molecule microarray binding, higher = more signal.

Calls of active or inactive are those of the source.

Chain of Follistatin-related protein 3 (Homo sapiens) (O95633 whole entry, looked up): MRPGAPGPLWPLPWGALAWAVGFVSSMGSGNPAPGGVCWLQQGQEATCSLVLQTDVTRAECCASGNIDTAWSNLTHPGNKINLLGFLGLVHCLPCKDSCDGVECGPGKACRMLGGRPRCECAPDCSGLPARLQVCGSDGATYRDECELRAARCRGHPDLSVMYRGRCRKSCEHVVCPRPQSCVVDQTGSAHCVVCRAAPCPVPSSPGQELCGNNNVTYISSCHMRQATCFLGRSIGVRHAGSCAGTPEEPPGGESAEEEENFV
Chain of Dickkopf-related protein 1 (Homo sapiens) (O94907 whole entry, looked up): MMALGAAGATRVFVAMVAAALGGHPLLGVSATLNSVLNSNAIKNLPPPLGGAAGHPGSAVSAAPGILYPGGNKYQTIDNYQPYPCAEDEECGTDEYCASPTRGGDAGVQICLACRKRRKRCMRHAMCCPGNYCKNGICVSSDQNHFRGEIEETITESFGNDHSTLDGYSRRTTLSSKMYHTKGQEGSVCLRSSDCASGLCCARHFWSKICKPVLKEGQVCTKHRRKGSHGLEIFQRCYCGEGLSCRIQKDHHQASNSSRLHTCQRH

With `CC(C)(C)OC(=O)CC[C@@]1(C(=O)NCCN2CCOCC2)N=C(c2ccc(OCCCO)cc2)O[C@@H]1c1ccccc1N=[N+]=[N-]`, the composite z-score in assay [1] came out at 0.739; in assay [2], 1.04; in assay [3] it was 1.21; in assay [5], 1.1; in assay [6], 0.0778; in assay [7] it was 0.0224. The figures for the composite z-score in [8], in assay [9] and in assay [10] were 1.06, 0.0741 and 1.24, respectively. The z-score in assay [4] was -0.744 (inactive).

Turning to `COc1ccc([Si](C)(C)[C@@H]2[C@@H](CCO)O[C@]3(C(=O)N(Cc4ccc(N5C(=O)COc6ccccc65)cc4)c4ccccc43)[C@H]2C)cc1`, the composite z-score was 1.31 in assay [1]; 0.146 in assay [2]; 0.147 in assay [3]; 0.808 in assay [5]; 0.522 in assay [6]; 0.334 in assay [7]. For the same molecule, the results for the composite z-score in assay [8], in [9] and in assay [10] were 0.469, 0.129 and 0.678, respectively. Besides, the z-score in assay [4] is -1.68 (inactive).

Regarding `C=C/C=C/[C@H]1C(=C)CN([C@@H](Cc2ccccc2)C(=O)OC)[C@@H]1[C@H](O)Cc1ccccc1`, the composite z-score in assay [1] is -0.181; in assay [2] it was -0.167; in assay [3], 0.44; in assay [5], -0.557; in assay [6], -0.546; in assay [7] it was -1.23. Further, the composite z-score is -0.542 in [8], -0.306 in assay [9] and 0.97 in assay [10]. Besides, in assay [4], the z-score is 1.04 (inactive).

For the molecule `COc1ccc([Si](C)(C)[C@H]2[C@H](CC(=O)N3Cc4ccccc4C[C@H]3CO)O[C@@]3(C(=O)N(Cc4ccc(N5CCC5=O)cc4)c4ccccc43)[C@@H]2C)cc1`, the composite z-score in assay [1] was 1.21; in assay [2], -0.283; in assay [3] it was 0.51; in assay [5] it was 1.15; in [6] it was 0.972; in assay [7], 1.11. Besides, the composite z-score in assay [8] was determined as 1.44; in [9], 1; in assay [10], 1.28. Besides, the z-score in assay [4] is -0.315 (inactive).

For `COC(=O)C(CC#Cc1ccc2c(c1)[C@]1(C(=O)N2)[C@H](C(=O)O)[C@H]2C(=O)O[C@H](c3ccccc3)[C@H](c3ccccc3)N2[C@@H]1c1ccc(O)cc1)C(=O)OC`, the composite z-score in assay [1] was 0.472; in [2] it was -0.0082; in [3] it was 0.634; in assay [5] it was 0.284; in assay [6], -0.266; in [7], -0.46. In addition, the composite z-score in assay [8] is -0.662; in assay [9], -0.685; in assay [10], -1.07. For the same molecule, the z-score in assay [4] was 0.199 (inactive).

Turning to `COC(=O)[C@@]1(Cc2ccc(F)cc2)[C@H]2c3cc(C(=O)N4CCCC4)n(Cc4cc(C)n(C)n4)c3C[C@H]2CN1C(=O)c1ccccc1`, the composite z-score in assay [1] was 0.89; in assay [2], 1.01; in assay [3], 1.4; in assay [5], 0.533; in [6], 0.775; in assay [7], -0.144. Besides, the composite z-score was -0.261 in [8], -0.449 in [9] and 1.28 in [10]. For the same molecule, the z-score in assay [4] is -3.14 (inactive).

In the case of `COCCOC(=O)N1C(=O)[C@@]2(c3cc(C#Cc4ccc(OC)cc4)ccc31)[C@H](C(N)=O)[C@H]1C(=O)O[C@H](c3ccccc3)[C@H](c3ccccc3)N1[C@@H]2c1ccccc1OCCO`, the composite z-score in [1] was 1.48; in assay [2], 0.714; in [3] it was 0.634; in assay [5] it was 1.12; in assay [6], 1.21; in assay [7], 0.824. In addition, the composite z-score in assay [8] stood at 0.93; in assay [9], 0.705; in [10] it was 0.312. Also, the z-score in assay [4] is -0.265 (inactive).

On to `[N-]=[N+]=Nc1ccccc1C[C@]1(C(=O)NCC(O)CO)N=C(c2ccc(OCCCO)cc2)O[C@H]1c1ccccc1N=[N+]=[N-]` (stereo not given in full), for which the composite z-score in assay [1] is 0.535; in assay [2] it was 0.963; in assay [3] it was 0.704; in assay [5] it was -0.255; in [6] it was -0.517; in assay [7] it was -0.363. For the same molecule, the composite z-score was -0.736 in assay [8], -1.12 in [9] and 1.01 in assay [10]. In addition, the z-score in assay [4] was -1.19 (inactive).

Turning to `O=C1C2C=CC(C(O)c3ccc(F)cc3)N(Nc3ccccc3F)C2C(=O)N1c1ccccc1` (stereo not given), the composite z-score in assay [1] was 1.47; in [2] it was 0.131; in assay [3], 0.996; in [5], 0.678; in assay [6] it was -0.412; in [7] it was -0.609. Moreover, the values for the composite z-score in [8], in [9] and in [10] were 0.396, -0.868 and 0.503, respectively. For the same molecule, the z-score in assay [4] was 1.34 (inactive).

Consider `COc1cc2c(cc1O)C=[N+](Cc1cccc(OC(F)(F)F)c1)CC2`, for which the composite z-score was 0.674 in assay [1]; -0.084 in [2]; 0.39 in [3]; -0.0931 in [5]; -0.104 in assay [6]; 0.128 in assay [7]. Besides, the composite z-score in assay [8] was determined as 0.534; in [9] it was 0.141; in assay [10], 0.994. The z-score in assay [4] is -0.663 (inactive).

As to `CN1C2C=C(CCCO)C(C3C(=O)N(C(N)=O)C(=O)C32)C1c1ccc(CN2CCCC2)cc1` (stereo not given), the composite z-score in assay [1] was -0.323; in assay [2] it was -0.284; in assay [3], -0.257; in assay [5], -0.367; in assay [6], -0.563; in [7], -0.376. Besides, the composite z-score in assay [8] was -0.658; in [9], -0.544; in assay [10], -0.751. Besides, the z-score in [4] was -0.0848 (inactive).

For `COc1ccc(C(=O)Nc2ccc(CN3C(=O)[C@@]4(O[C@@H](CC(=O)N5CCC[C@H]5CO)[C@H]([Si](C)(C)c5ccc(OC)cc5)[C@H]4C)c4ccccc43)cc2)cc1`, the composite z-score in [1] was 1.4; in assay [2], -0.143; in [3] it was -0.0233; in assay [5], 1.38; in assay [6], 1.29; in [7] it was 1.02. Moreover, the composite z-score in assay [8] stood at 1.44; in assay [9] it was 1.14; in assay [10], 0.715. The z-score in [4] is -0.681 (inactive).

For the molecule `CC(C)(C)C(=O)N[C@@H](c1ccc(Cl)cc1)[C@]1(C)C[C@H]1C1CCCCC1`, the composite z-score in [1] is 0.705; in assay [2], 0.701; in assay [3], 0.933; in assay [5] it was 0.521; in assay [6] it was 1.28; in assay [7], -0.19. Besides, the composite z-score came out at 0.233 in assay [8], 0.0399 in assay [9] and 0.998 in [10]. Further, the z-score in [4] is -0.455 (inactive).

In the case of `CN1C(=O)[C@]2(Cc3ccccc3)N=C(c3ccc(OCCCO)cc3)O[C@@H]2c2ccccc21`, the composite z-score in assay [1] was 1.19; in [2] it was 0.566; in assay [3], 0.913; in assay [5], 1.33; in [6], 1.28; in assay [7], 0.367. Besides, the composite z-score came to 0.459 in assay [8], 0.505 in assay [9] and 1.14 in assay [10]. The z-score in [4] is -1.18 (inactive).

Take `CC(C)C(=C=CC[C@@H](O)c1ccccc1OCCO)CCO`: the composite z-score in assay [1] was 0.116; in [2], -0.258; in assay [3], 0.133; in [5], 1.36; in assay [6], 0.0661; in [7], -0.195. In addition, the composite z-score in [8] came to 0.0893; in assay [9], 0.326; in assay [10], 0.434. Also, the z-score in [4] is -0.0616 (inactive).

As for `CCCCN1CC=CC23O[C@@H]4C=CCOC(=O)[C@@H]4[C@H]2C(=O)N(CCCCCO)[C@@H]3C1=O` (stereo not given in full), the composite z-score is 1.15 in assay [1]; -0.159 in assay [2]; 0.641 in assay [3]; -0.828 in assay [5]; -0.656 in [6]; -0.945 in assay [7]. The composite z-score was -1.39 in assay [8], -1.03 in [9] and -0.0355 in assay [10]. In addition, in assay [4], the z-score is -0.248 (inactive).

Source of the values: PubChem BioAssay.
